Assay results reported in PubChem BioAssay (NCATS).
Inconclusive results are not listed. Entries that show only a call come without a potency. Values without a mark were called inactive. Active and inactive are the calls of the source. Unless noted, calls come from the whole dose curve.

Assays:
[1] = biological target: Estrogen receptor (Homo sapiens) (UniProt P03372); experiment: qHTS assay for small molecule agonists of estrogen receptor alpha signaling (AID 588514); note: nearly all actives have a fitted effect of over 70% in size; note: potency is the fitted concentration of half-maximal effect
Procedure, shortened: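 Read-out: CCF4 fluorescence from a beta-lactamase reporter in ER-alpha-UAS-bla HEK 293 cells after 18 hrs of compound exposure at 37 C. Normalized to 20 nM 17-beta-estradiol (100%) and DMSO (0%).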

[2] = biological target: Androgen receptor (Homo sapiens) (UniProt P10275); experiment: qHTS assay for small molecule agonists of androgen receptor signaling (AID 588515; active = well fitted curve in the direction sought with a large enough effect in the signal ratio, with a control signal flat; the % refers to the signal ratio; note: potency is the fitted concentration of half-maximal effect); conditions: AR-UAS-bla HEK293, beta-lactamase ratio, agonist 16 h; activation: hits give high values
Procedure, shortened: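 Stimulation of an AR-responsive β-lactamase reporter in GripTite HEK293 cells was measured after 16 h compound exposure at 37 °C, via CCF4 fluorescence after 2 h RT. EC50 from Hill fits, normalized to R1881 at 30 nM.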

[3] = biological target: Androgen receptor (Homo sapiens) (UniProt P10275); experiment: qHTS assay for small molecule antagonists of androgen receptor signaling (AID 588516; active = well fitted curve in the direction sought with a large enough effect in the signal ratio, with a control signal flat, not every such curve was filed as active; the % refers to the signal ratio)
Procedure, shortened: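 Cells were plated and incubated 5 h, compounds added in titration, then R1881 (10 nM final) as agonist. After 16 h at 37 C, CCF4 substrate was loaded for 2 h at room temperature and fluorescence measured.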

[4] = biological target: Bile acid receptor (Homo sapiens) (UniProt Q96RI1); experiment: qHTS assay for small molecule antagonists of farnesoid X receptor signaling (AID 588526); note: potency is the fitted concentration of half-maximal effect
Procedure, shortened: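 Antagonist mode: titrated compounds tested against chenodeoxycholic acid stimulation (normalized to 50 uM CDCA and DMSO) in GeneBLAzer HEK293T cells for 16 h. Beta-lactamase read by CCF4 fluorescence; IC50 from Hill fits.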

[5] = biological target: Glucocorticoid receptor (Homo sapiens) (UniProt P04150); experiment: qHTS assay for small molecule antagonists of glucocorticoid receptor signaling (AID 588533; active = well fitted inhibition curve with a large enough effect in the signal ratio, with a control signal flat, not every such curve was filed as active; the % refers to the signal ratio)
Procedure, shortened: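 Antagonist-mode qHTS: compound titrations added to GRE-bla HeLa cells, then dexamethasone 2 nM final; 18 h, 37 C. CCF4 FRET fluorescence normalized to dexamethasone and DMSO; IC50 from Hill fit.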

[6] = biological target: Estrogen receptor (Homo sapiens) (UniProt P03372); experiment: qHTS assay for small molecule antagonists of estrogen receptor alpha signaling (AID 588513; active = well fitted curve in the direction sought with a large enough effect in the signal ratio, with a control signal flat, not every such curve was filed as active; the % refers to the signal ratio)
Procedure, shortened: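 Fluorescence from CCF4 substrate after 2 h at room temperature gave reporter activity; cells had been exposed to compound and 0.5nM 17-beta-estradiol for 18 h at 37 C. Hill-equation fitting yielded IC50 and maximal response.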

[7] = qHTS assay for small molecule agonists of the antioxidant response element (ARE) signaling pathway (AID 651741; active = well fitted activation curve with a large enough effect in the signal ratio; the % refers to the signal ratio; note: potency is the fitted concentration of half-maximal effect)
Procedure, shortened: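 HepG2 ARE-bla reporter cells, 2,000/well; 5 h settle at 37 C/5% CO2; compound pin transfer (23 nL, DMSO); 16 h at 37 C; LiveBLAzer B/G FRET substrate, 2 h RT; fluorescence intensity read.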

[8] = biological target: Peroxisome proliferator-activated receptor delta (Homo sapiens) (UniProt Q03181); experiment: qHTS assay for small molecule antagonists of peroxisome proliferator-activated receptor delta signaling (AID 588535; active = well fitted inhibition curve with a large enough effect in the signal ratio, with a control signal flat, not every such curve was filed as active; the % refers to the signal ratio; note: potency is the fitted concentration of half-maximal effect)
Procedure, shortened: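 Beta-lactamase reporter read-out (405 nm excitation, 460/530 nm emission) after CCF4 loading for 2 hrs at RT. HEK293T PPAR-delta-UAS-bla cells, 2% charcoal/dextran FBS, compounds for 18 hrs at 37 C. Hill fit gave IC50 and efficacy.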

[9] = biological target: Vitamin D3 receptor (Homo sapiens) (UniProt P11473); experiment: qHTS assay for small molecule agonists of vitamin D receptor signaling (AID 588543)
Procedure, shortened: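 Reporter cells (HEK293T, VDR-UAS-bla) were seeded in medium with 2% charcoal-stripped serum and incubated 5 h, then compounds in concentration series were added for 16 h at 37 °C. Stimulation was scaled between DMSO basal and 50 nM 1α,25-dihydroxyvitamin D3.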

[10] = biological target: Vitamin D3 receptor (Homo sapiens) (UniProt P11473); experiment: qHTS assay for small molecule antagonists of vitamin D receptor signaling (AID 588541);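 note: receptor activated by calcitriol during compound treatment; series mostly up to about 77 µM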
Procedure, shortened: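 VDR-UAS-bla HEK293T cells in 2% charcoal-stripped FBS were stimulated with 1-alpha,25-dihydroxyvitamin D3 (3 nM final) plus compound for 16 h at 37 C. The beta-lactamase CCF4 readout was normalized to 50 nM agonist and DMSO, and Hill fits gave IC50.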

Chain of Peroxisome proliferator-activated receptor delta (Homo sapiens) (Q03181 whole entry, looked up): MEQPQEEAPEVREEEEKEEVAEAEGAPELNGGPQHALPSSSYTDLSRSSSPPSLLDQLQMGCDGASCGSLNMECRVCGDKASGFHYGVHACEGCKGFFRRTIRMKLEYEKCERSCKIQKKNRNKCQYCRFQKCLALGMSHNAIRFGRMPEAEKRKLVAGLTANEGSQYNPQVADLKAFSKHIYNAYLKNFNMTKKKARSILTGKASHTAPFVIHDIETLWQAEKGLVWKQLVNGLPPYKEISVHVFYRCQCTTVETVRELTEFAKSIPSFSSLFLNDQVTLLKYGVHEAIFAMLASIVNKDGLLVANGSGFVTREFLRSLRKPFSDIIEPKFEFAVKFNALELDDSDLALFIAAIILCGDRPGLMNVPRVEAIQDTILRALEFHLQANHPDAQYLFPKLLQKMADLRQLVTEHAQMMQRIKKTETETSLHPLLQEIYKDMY
Chain of Bile acid receptor (Homo sapiens) (Q96RI1 whole entry, looked up): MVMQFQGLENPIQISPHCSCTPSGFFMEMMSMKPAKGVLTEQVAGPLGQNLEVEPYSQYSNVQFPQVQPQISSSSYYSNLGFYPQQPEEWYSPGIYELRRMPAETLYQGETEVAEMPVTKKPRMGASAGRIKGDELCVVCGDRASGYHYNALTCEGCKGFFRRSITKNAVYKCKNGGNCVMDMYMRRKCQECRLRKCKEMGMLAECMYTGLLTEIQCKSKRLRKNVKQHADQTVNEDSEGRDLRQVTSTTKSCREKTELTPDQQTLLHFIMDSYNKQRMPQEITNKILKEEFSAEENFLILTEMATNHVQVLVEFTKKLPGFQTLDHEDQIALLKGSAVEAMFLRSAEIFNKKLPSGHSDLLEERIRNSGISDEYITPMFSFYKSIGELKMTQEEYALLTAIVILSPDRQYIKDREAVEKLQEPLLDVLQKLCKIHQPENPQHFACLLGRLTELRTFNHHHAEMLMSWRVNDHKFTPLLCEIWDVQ
Chain of Glucocorticoid receptor (Homo sapiens) (P04150 whole entry, looked up): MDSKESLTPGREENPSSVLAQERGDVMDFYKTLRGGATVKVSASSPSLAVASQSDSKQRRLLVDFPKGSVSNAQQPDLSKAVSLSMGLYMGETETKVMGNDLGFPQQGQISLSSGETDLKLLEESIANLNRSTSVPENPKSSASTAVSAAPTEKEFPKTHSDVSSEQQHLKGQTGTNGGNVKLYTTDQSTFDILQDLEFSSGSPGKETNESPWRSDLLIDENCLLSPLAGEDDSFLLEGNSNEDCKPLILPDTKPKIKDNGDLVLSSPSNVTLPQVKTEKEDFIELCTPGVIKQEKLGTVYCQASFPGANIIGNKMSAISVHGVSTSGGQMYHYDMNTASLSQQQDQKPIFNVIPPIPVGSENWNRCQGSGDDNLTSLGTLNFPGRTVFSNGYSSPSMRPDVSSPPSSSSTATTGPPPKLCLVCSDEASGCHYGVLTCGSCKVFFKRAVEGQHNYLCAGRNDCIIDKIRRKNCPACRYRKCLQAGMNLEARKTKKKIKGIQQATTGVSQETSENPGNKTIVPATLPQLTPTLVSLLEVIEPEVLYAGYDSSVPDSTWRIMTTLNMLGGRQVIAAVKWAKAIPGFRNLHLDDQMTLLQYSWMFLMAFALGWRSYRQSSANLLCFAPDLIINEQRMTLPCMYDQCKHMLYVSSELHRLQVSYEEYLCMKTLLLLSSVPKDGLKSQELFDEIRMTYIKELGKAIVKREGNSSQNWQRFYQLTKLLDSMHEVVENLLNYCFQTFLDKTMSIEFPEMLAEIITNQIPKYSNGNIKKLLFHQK
Chain of Estrogen receptor (Homo sapiens) (P03372 whole entry, looked up): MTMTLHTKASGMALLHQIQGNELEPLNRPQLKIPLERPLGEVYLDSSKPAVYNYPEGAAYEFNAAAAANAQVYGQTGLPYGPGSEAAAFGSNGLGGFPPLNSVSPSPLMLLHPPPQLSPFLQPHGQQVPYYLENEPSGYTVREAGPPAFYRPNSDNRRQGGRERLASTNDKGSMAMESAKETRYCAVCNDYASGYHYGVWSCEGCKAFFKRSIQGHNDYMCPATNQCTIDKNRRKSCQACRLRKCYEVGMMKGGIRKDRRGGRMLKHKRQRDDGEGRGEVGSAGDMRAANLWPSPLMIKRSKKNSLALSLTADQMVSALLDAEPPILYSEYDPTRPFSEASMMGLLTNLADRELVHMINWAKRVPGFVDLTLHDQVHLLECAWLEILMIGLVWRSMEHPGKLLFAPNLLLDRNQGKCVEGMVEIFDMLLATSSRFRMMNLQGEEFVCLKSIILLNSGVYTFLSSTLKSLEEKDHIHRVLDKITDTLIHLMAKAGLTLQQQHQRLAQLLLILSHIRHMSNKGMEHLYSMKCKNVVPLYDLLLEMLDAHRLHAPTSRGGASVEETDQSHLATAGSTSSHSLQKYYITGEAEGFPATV
Chain of Androgen receptor (Homo sapiens) (P10275 whole entry, looked up): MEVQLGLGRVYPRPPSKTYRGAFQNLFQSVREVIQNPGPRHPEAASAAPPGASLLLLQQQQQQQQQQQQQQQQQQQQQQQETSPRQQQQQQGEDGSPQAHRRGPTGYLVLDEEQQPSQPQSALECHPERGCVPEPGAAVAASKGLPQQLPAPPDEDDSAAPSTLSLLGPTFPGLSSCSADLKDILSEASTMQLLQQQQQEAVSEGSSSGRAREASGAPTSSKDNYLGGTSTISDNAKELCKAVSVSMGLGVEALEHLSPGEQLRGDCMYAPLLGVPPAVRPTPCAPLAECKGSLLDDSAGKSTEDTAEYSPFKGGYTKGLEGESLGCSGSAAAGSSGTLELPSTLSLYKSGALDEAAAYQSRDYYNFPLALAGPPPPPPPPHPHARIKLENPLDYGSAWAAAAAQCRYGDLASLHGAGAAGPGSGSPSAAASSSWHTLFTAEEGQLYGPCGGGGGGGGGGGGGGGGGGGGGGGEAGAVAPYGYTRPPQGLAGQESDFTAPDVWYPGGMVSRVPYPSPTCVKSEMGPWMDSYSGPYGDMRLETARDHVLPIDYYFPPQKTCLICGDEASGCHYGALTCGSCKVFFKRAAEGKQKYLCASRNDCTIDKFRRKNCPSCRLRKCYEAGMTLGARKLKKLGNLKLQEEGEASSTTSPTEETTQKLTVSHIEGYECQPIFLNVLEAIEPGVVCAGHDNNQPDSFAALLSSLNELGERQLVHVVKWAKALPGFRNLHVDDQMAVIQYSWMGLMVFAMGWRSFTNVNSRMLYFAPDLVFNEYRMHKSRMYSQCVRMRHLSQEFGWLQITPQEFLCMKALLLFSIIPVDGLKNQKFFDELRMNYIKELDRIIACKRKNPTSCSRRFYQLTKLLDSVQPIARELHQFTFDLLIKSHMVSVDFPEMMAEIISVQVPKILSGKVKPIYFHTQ
Chain of Vitamin D3 receptor (Homo sapiens) (P11473 whole entry, looked up): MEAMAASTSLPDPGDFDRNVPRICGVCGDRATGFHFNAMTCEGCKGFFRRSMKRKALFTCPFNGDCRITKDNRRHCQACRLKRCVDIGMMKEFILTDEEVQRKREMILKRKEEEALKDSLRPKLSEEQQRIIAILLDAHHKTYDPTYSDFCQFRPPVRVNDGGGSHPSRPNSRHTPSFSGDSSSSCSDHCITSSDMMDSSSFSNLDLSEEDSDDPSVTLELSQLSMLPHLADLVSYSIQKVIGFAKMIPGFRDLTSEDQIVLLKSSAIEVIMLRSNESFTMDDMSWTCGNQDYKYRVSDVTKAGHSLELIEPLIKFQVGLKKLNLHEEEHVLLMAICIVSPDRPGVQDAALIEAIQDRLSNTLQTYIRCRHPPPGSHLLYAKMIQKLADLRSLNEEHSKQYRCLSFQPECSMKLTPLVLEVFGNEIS

Structure (SMILES): O=C(O)C(Oc1ccc(Cl)cc1)Oc1ccc(Cl)cc1
- Potency [1]: inactive
- activation [2]: -5.73%
- outcome [3]: inactive
- Potency [4]: inactive
- Potency [5]: inactive

Structure (SMILES): CCOC(=O)c1ccccc1C
- Potency [6]: inactive
- Potency [4]: inactive
- Potency [5]: inactive
- Potency [7]: inactive

Structure (SMILES): CCCCCc1ccc(N)cc1
- Potency [6]: inactive
- Potency [8]: inactive
- outcome [9]: inactive

Structure (SMILES): Cn1sccc1=O
- Potency [6]: inactive
- Potency [4]: inactive
- Potency [5]: inactive
- Potency [8]: inactive
- Potency [10]: inactive
- outcome [9]: inactive

Structure (SMILES): CC1(C)C(=O)NC(=O)N1CO
- Potency [6]: inactive
- Potency [5]: inactive
- Potency [8]: inactive
- Potency [10]: inactive
- outcome [9]: inactive

Structure (SMILES): c1ccc2cc3c(ccc4ccccc43)cc2c1
- Potency [6]: inactive
- Potency [4]: inactive

Structure (SMILES): Brc1ccc(Br)c(Br)c1
- Potency [6]: inactive
- Potency [1]: inactive
- Potency [10]: inactive

Structure (SMILES): C[C@]12CCC(=O)C=C1CC[C@@H]1[C@@H]2[C@@H](O)C[C@]2(C=O)[C@@H](C(=O)CO)CC[C@@H]12
- Potency [1]: inactive
- Potency [2]: 15.8 µM (active)
- Potency [4]: inactive
- Potency [10]: inactive
- outcome [9]: inactive
- Potency [7]: inactive

Structure (SMILES): CCCCCCCCCC[N+](C)(C)Cc1ccccc1
- Potency [1]: 1.12 µM (active)
- activation [2]: -12.2%
- Potency [5]: inactive
- Potency [10]: inactive

Structure (SMILES): O=S(c1ccc(Cl)cc1)c1cc(Cl)c(Cl)cc1Cl (stereo unspecified)
- Potency [1]: inactive
- activation [2]: -11.5%
- Potency [4]: inactive
- Potency [8]: inactive
- Potency [10]: inactive
- Potency [7]: 54.5 µM (active)

Structure (SMILES): O=C(O)CN(CCCN(CC(=O)O)CC(=O)O)CC(=O)O
- Potency [1]: 8.91 µM (active)
- activation [2]: -11.6%
- Potency [4]: inactive
- Potency [8]: 14.1 µM (active)
- outcome [9]: inactive

Structure (SMILES): CCCCCCCC/C=C\CCCCCCCCCCCCC
- Potency [1]: inactive
- activation [2]: 5.8%
- outcome [3]: inactive
- Potency [4]: inactive
- Potency [8]: inactive
- Potency [10]: inactive
- Potency [7]: inactive

Structure (SMILES): CCCCOCC(C)O (stereo unspecified)
- Potency [1]: inactive
- Potency [5]: inactive
- outcome [9]: inactive

Structure (SMILES): CCCCOC(=O)[C@@H](C)Oc1ccc(Oc2ccc(C(F)(F)F)cn2)cc1
- Potency [1]: inactive
- Potency [4]: inactive
- Potency [5]: inactive
- Potency [10]: inactive
- outcome [9]: inactive
- Potency [7]: inactive

Structure (SMILES): C[Si]1(C)O[Si](C)(C)O[Si](C)(C)O[Si](C)(C)O1
- Potency [1]: inactive
- Potency [4]: inactive
- Potency [8]: inactive
- outcome [9]: inactive
- Potency [7]: inactive

Structure (SMILES): O=C(O)CN(CCO)CCN(CC(=O)O)CC(=O)O
- Potency [1]: inactive
- activation [2]: 3.88%
- outcome [3]: inactive
- Potency [4]: inactive
- Potency [8]: inactive
- Potency [10]: inactive
- Potency [7]: inactive

Structure (SMILES): O=c1n(CCO)c(=O)n(CCO)c(=O)n1CCO
- Potency [1]: inactive
- Potency [4]: inactive
- outcome [9]: inactive
- Potency [7]: 30.6 µM (active)

Structure (SMILES): CC(C)=CCC[C@@H](C)[C@H]1CC[C@@]2(C)C3=C(CC[C@]12C)[C@@]1(C)CC[C@H](O)C(C)(C)[C@@H]1CC3
- Potency [1]: inactive
- activation [2]: 6.85%
- Potency [4]: inactive
- Potency [5]: inactive
- Potency [8]: inactive
- Potency [10]: inactive
- outcome [9]: inactive
- Potency [7]: inactive

Structure (SMILES): CC1(C)CC(OC(=O)CCCCCCCCC(=O)OC2CC(C)(C)NC(C)(C)C2)CC(C)(C)N1
- Potency [1]: inactive
- Potency [5]: inactive
- Potency [8]: inactive
- Potency [10]: inactive
- outcome [9]: inactive

Structure (SMILES): CCCCCCCC(=O)Oc1c(Br)cc(C#N)cc1Br
- Potency [1]: inactive
- Potency [4]: inactive
- Potency [5]: inactive
- Potency [10]: inactive
- outcome [9]: inactive
- Potency [7]: 61.1 µM (active)

Structure (SMILES): COc1nc(C)nc(NC(=O)NS(=O)(=O)c2ccccc2OCCCl)n1
- Potency [1]: inactive
- Potency [4]: inactive
- Potency [5]: inactive
- Potency [8]: inactive
- outcome [9]: inactive

Structure (SMILES): O=c1[nH]sc2ccccc12
- Potency [1]: inactive
- Potency [4]: 44.7 µM (active)
- outcome [9]: inactive
- Potency [7]: 27.3 µM (active)

Structure (SMILES): CC(C)(C)c1cc(C(C)(C)C)c(O)c(C(C)(C)C)c1
- Potency [1]: inactive
- Potency [5]: inactive
- Potency [8]: inactive

Structure (SMILES): COC(=O)C1CCC(C(=O)OC)CC1 (stereo unspecified)
- Potency [1]: inactive
- Potency [4]: inactive
- Potency [8]: inactive
- Potency [10]: inactive
- outcome [9]: inactive
- Potency [7]: inactive

Structure (SMILES): COCCO
- Potency [1]: inactive
- Potency [5]: inactive
- Potency [8]: inactive
- outcome [9]: inactive
- Potency [7]: inactive

Structure (SMILES): C=CCOC(=O)CC(C)C
- Potency [1]: inactive
- Potency [4]: inactive
- Potency [8]: inactive
- Potency [10]: inactive
- outcome [9]: inactive
- Potency [7]: inactive

Structure (SMILES): C#CCOC(=O)[C@@H](C)Oc1ccc(Oc2ncc(Cl)cc2F)cc1
- Potency [1]: inactive
- Potency [4]: inactive
- Potency [8]: inactive
- Potency [10]: inactive
- outcome [9]: inactive

Structure (SMILES): c1ccc(B(c2ccccc2)c2ccccc2)cc1
- Potency [1]: inactive
- Potency [4]: inactive
- Potency [5]: inactive
- Potency [8]: inactive
- Potency [10]: inactive
- outcome [9]: inactive

Structure (SMILES): CCCN(CCC)c1c([N+](=O)[O-])cc(C(F)(F)F)c(N)c1[N+](=O)[O-]
- Potency [1]: inactive
- Potency [4]: inactive
- outcome [9]: inactive

Structure (SMILES): C=CC(=O)OCC(C)OCC(C)OCC(C)OC(=O)C=C (stereo unspecified)
- Potency [1]: inactive
- Potency [5]: inactive
- outcome [9]: inactive

Structure (SMILES): CO[Si](OC)(OC)c1ccccc1
- Potency [1]: inactive
- Potency [5]: inactive
- Potency [8]: inactive
- Potency [10]: inactive
- outcome [9]: inactive

Structure (SMILES): O=C1CCCCCCCCCCC1
- Potency [1]: inactive
- Potency [5]: inactive
- Potency [8]: inactive
- Potency [7]: inactive

Structure (SMILES): CCCCCCCCCCCCCC(=O)OC
- Potency [1]: inactive
- activation [2]: 9.07%
- outcome [3]: inactive
- Potency [5]: inactive
- Potency [8]: inactive
- Potency [10]: inactive

Structure (SMILES): CC/C=C/CCCCCCCCCCOC(C)=O
- Potency [1]: inactive
- Potency [5]: inactive
- Potency [8]: inactive
- Potency [10]: inactive
- Potency [7]: inactive
